Laboratory results from PubChem BioAssay (NCATS).
Records with an inconclusive call do not appear. Active and inactive are the calls of the source. Unless noted, calls follow the shape of the dose curve; as a rule, active = well fitted curve in the direction sought with a large enough effect; inconclusive = small, poorly fitted or top-dose-only effect, or another doubt; inactive = no such curve, though single readings can be large; an effect the other way counts as inactive or inconclusive.

Assays:
[1] = target: Guanine nucleotide-binding protein G(i) subunit alpha-1 (Homo sapiens) (UniProt P63096); assay: qHTS Assay for Inhibitors of RGS12 GoLoco Motif Activity (Green Fluorophore) (AID 879);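 also: negative values mean loss of peptide binding seen as reduced polarization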
Method in brief: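 Fluorescence polarization assay: 50 nM Gαi1 with 10 nM FITC-labeled RGS12 GoLoco peptide in 10 mM Tris pH 7.5, 150 mM NaCl, 0.1 mM GDP, 0.05% NP40, 10 min at room temperature with compound.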

[2] = S16 Schwann cell viability assay (CellTiter-Glo assay) (AID 624031);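 also: cellular ATP luminescence as a viability measure; nearly all actives have a fitted effect of over 70% in size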
Method in brief: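 Native S16 rat Schwann cells, 500-750 cells/well in DMEM with 10% FBS, dosed with compound after overnight culture and incubated 24h at 37 degree Celsius/5% CO2. Viability by CellTiter-Glo luminescence; % activity normalized to no-cell wells and DMSO-treated cells.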

ATS189 = assay: qHTS profiling for inhibitors of Plasmodium falciparum proliferation (AID 504749); also: nearly all actives have a fitted effect of over 60% in size; conditions: P. falciparum in erythrocytes, SYBR Green DNA, 72 h; series mostly up to 12.8 µM
Method in brief: (§1)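 Readout was DNA-dye fluorescence from lysed cultures, ex 485/em 535 nm. Parasitized red cells had grown 72 h with compound; data scaled between 0.29 uM artemisinin and DMSO wells and corrected using vehicle-only plates.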

CP185 = assay: as above; conditions: P. falciparum in erythrocytes, SYBR Green DNA, 72 h; series mostly up to 12.8 µM
Method in brief: as §1

CP191 = assay: as above; conditions: P. falciparum in erythrocytes, SYBR Green DNA, 72 h; series mostly up to 12.8 µM
Method in brief: as §1

CP201 = assay: as above; conditions: P. falciparum in erythrocytes, SYBR Green DNA, 72 h; series mostly up to 12.8 µM
Method in brief: as §1

CP247 = assay: as above; conditions: P. falciparum in erythrocytes, SYBR Green DNA, 72 h; series mostly up to 12.8 µM
Method in brief: as §1

CP250 = assay: as above; conditions: P. falciparum in erythrocytes, SYBR Green DNA, 72 h; series mostly up to 12.8 µM
Method in brief: as §1

CP256 = assay: as above; conditions: P. falciparum in erythrocytes, SYBR Green DNA, 72 h; series mostly up to 12.8 µM
Method in brief: as §1

CP262 = assay: as above; conditions: P. falciparum in erythrocytes, SYBR Green DNA, 72 h; series mostly up to 12.8 µM
Method in brief: as §1

CP325 = assay: as above; conditions: P. falciparum in erythrocytes, SYBR Green DNA, 72 h; series mostly up to 12.8 µM
Method in brief: as §1

CP329 = assay: as above; conditions: P. falciparum in erythrocytes, SYBR Green DNA, 72 h; series mostly up to 12.8 µM
Method in brief: as §1

Dd2 = assay: as above; conditions: P. falciparum in erythrocytes, SYBR Green DNA, 72 h; series mostly up to 12.8 µM
Method in brief: as §1

JCK = assay: as above; conditions: P. falciparum in erythrocytes, SYBR Green DNA, 72 h; series mostly up to 12.8 µM
Method in brief: as §1

N140 = assay: as above; conditions: P. falciparum in erythrocytes, SYBR Green DNA, 72 h; series mostly up to 12.8 µM
Method in brief: as §1

PC15 = assay: as above; conditions: P. falciparum in erythrocytes, SYBR Green DNA, 72 h; series mostly up to 12.8 µM
Method in brief: as §1

PC49 = assay: as above; conditions: P. falciparum in erythrocytes, SYBR Green DNA, 72 h; series mostly up to 12.8 µM
Method in brief: as §1

SC27B = assay: as above; conditions: P. falciparum in erythrocytes, SYBR Green DNA, 72 h; series mostly up to 12.8 µM
Method in brief: as §1

TAB113 = assay: as above; conditions: P. falciparum in erythrocytes, SYBR Green DNA, 72 h; series mostly up to 12.8 µM
Method in brief: as §1

[3] = target: Pyruvate kinase PKM (Homo sapiens) (UniProt P14618); assay: qHTS Assay for Activators of Human Muscle Pyruvate Kinase (AID 954; active = well fitted curve in the direction sought with a large enough effect, not every such curve was filed as active)
Method in brief: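 Purified human PKM2 (0.1 nM) with 0.5 mM PEP (Km) and 0.1 mM ADP in 50 mM imidazole pH 7.2, KCl, MgCl2, 1 h at room temperature; ATP formed read by coupled luciferase luminescence. Normalized to no-enzyme/110 uM thiadiazolimine inhibition; 0.3 nM enzyme column for activation.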

Measured: Potency

Pyruvate kinase PKM (Homo sapiens), sequence (P14618 whole entry, looked up): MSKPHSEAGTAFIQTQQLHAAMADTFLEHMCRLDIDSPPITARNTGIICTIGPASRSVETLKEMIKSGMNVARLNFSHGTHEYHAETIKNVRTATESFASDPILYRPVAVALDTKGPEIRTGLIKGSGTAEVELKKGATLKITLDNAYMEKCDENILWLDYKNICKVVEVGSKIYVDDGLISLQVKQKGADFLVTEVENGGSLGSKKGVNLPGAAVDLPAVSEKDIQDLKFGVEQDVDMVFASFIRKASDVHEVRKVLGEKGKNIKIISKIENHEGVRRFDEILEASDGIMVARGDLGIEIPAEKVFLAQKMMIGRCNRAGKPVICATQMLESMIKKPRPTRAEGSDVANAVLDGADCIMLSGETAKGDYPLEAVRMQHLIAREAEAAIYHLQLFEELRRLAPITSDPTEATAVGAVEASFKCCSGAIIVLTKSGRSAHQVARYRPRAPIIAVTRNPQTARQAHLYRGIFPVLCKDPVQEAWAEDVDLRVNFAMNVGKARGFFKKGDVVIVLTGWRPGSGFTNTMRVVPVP
Guanine nucleotide-binding protein G(i) subunit alpha-1 (Homo sapiens), sequence (P63096 whole entry, looked up): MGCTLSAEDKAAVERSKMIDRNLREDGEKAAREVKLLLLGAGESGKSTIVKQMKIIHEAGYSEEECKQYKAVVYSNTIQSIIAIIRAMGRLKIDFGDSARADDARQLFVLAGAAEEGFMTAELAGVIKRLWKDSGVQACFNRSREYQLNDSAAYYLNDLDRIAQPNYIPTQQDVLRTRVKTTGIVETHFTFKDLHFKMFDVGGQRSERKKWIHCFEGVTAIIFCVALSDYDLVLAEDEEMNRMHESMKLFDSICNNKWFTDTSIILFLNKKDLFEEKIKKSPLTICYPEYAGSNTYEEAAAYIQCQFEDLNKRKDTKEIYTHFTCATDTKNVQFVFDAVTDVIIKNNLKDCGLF

CO/N=C(\C(=O)N[C@@H]1C(=O)N2C(C(=O)O)=C(COC(C)=O)CS[C@@H]12)c1csc(N)n1
not listed: [3]
inactive: all other assays above

CC[C@@]12CCCN3CCc4c(n(c5ccccc45)C(=O)C1)[C@H]32
not listed: [1] | [3]
inactive: all other assays above

CO[C@]1(NC(=O)CSCC#N)C(=O)N2C(C(=O)O)=C(CSc3nnnn3C)CS[C@H]21
inactive: all assays above

C[C@@H]1COc2c(N3CCN(C)CC3)c(F)cc3c(=O)c(C(=O)O)cn1c23
inactive: all assays above

c1ccc([C@@H]2CN3CCSC3=N2)cc1
inactive: [1] | [3]

C[C@@H](COc1ccccc1)N(CCCl)Cc1ccccc1
inactive: [1]

C[C@@H](CCc1ccccc1)NC[C@H](O)c1ccc(O)c(C(N)=O)c1
inactive: all assays above

O=C(O)CNC(=O)[C@@H](CS)Cc1ccccc1
inactive: [1] | [3]

CCCN[C@@H](C)C(=O)Nc1ccccc1C
inactive: all assays above
